# “And” between values parts separate entries of the source, which are not always exact repeats. Equal values may be shown once. Inconclusive results are not listed. The source holds several records for some structures; these can differ, active in one and inactive in another. The source made the active and inactive calls. Rule for the calls: active = hit-call score of the fitted dose curve at least 0.9, where 1 is the maximum; inconclusive = response in the unintended direction; inactive = score below 0.9.
# Tests used:
# [1] = TOX21_p53_BLA_p4_viability: Viability Assessment in the Tox21 HCT-116 p53 Agonism Beta-lactamase Assay, Phase 4 (AID 2283597);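 note: hits lower the luminescence signal meaning cytotoxicity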
# Procedure, shortened: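 Cytotoxicity was inferred from loss of CellTiter-Glo luminescence. HCT116 cells had been dosed with compounds after 5 h plating, incubated 16 h at 37C and 5% CO2, and exposed to the CCF4-AM substrate for 2 h.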
# [2] = TOX21_p53_BLA_p5_viability: Viability Assessment in the Tox21 HCT-116 p53 Agonism Beta-lactamase Assay, Phase 5 (AID 2283600)
# Procedure, shortened: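 Luciferase-coupled ATP quantitation of cells treated for 16 h (37C, 5% CO2) with test chemicals delivered in DMSO via a 217-fold dilution; 4000 cells/well; reagent incubated 30 min at room temperature before luminescence reading.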
# [3] = TOX21_p53_BLA_p3_viability: Viability Assessment in the Tox21 HCT-116 p53 Agonism Beta-lactamase Assay, Phase 3 (AID 2283593);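 note: cells exposed to compound for 16 h before reading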
# Procedure, shortened: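 HCT116 cells, 4000/well, dosed 5 h after plating by pin transfer (217-fold dilution from DMSO stock) and incubated 16 h at 37C, 5% CO2. Viability read as ATP luminescence with CellTiter-Glo after 30 min at room temperature.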
# [4] = target: Cellular tumor antigen p53 (Homo sapiens) (UniProt P04637); assay: TOX21_p53_BLA_p4_ratio: Tox21 HCT-116 p53 Agonism Beta-lactamase Assay, Ratio, Phase 4 (AID 2283601)
# Cellular tumor antigen p53 (Homo sapiens), sequence (P04637 whole entry, looked up): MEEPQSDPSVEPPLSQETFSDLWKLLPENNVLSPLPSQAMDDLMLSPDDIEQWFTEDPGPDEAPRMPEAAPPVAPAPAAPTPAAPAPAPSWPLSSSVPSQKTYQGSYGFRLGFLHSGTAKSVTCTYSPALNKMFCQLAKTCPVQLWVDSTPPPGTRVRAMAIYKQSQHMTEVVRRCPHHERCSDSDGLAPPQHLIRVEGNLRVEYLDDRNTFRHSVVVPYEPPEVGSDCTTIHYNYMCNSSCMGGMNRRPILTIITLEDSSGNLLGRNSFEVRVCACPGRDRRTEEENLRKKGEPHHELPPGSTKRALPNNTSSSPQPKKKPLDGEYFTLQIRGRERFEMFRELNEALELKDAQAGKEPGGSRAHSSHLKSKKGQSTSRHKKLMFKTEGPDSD
# Procedure, shortened: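 HCT-116 p53 beta-lactamase reporter cells (4000/well) preincubated 5 h, then compound (217-fold dilution of DMSO stock) for 16 h at 37C. CCF4-AM substrate added 2 h at room temperature; 460/530 nm emission ratio fitted upward versus DMSO.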
# [5] = target: Cellular tumor antigen p53 (Homo sapiens) (UniProt P04637); assay: TOX21_p53_BLA_p3_ratio: Tox21 HCT-116 p53 Agonism Beta-lactamase Assay, Ratio, Phase 3 (AID 2283596)
# Procedure, shortened: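 Cells were seeded at 4000/well, rested 5 h at 37C, then dosed with DMSO compound solutions (217-fold dilution) for 16 h. CCF4-AM substrate was loaded for 2 h at room temperature, and the 460/530 nm emission ratio was fitted for gain of signal versus DMSO.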
# [6] = target: Cellular tumor antigen p53 (Homo sapiens) (UniProt P04637); assay: TOX21_p53_BLA_p5_ratio: Tox21 HCT-116 p53 Agonism Beta-lactamase Assay, Ratio, Phase 5 (AID 2283599)
# Procedure, shortened: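 HCT-116 p53-bla cells (4000/well) plated 5 h, dosed with compound (217-fold DMSO dilution) for 16 h at 37 C; CCF4-AM substrate 2 h at room temperature. Activity is the 460/530 nm emission ratio (405 nm excitation), fitted in gain-of-signal direction versus DMSO.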
# [7] = test system: Thyroperoxidase (TPO), gene 54314; assay: CCTE_Simmons_AUR_rTPO: CCTE's Amplex UltraRed Assay for Thyroperoxidase (TPO) Inhibition, Simmons Lab (AID 2283662)
# Procedure, shortened: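 Rat thyroid microsomes (5 ug protein) with 25 uM Amplex UltraRed and 300 uM H2O2 in 200 mM phosphate buffer, 30 min at 37C in dark; fluorescence 544/590 nm. Eight concentrations, 5 nM–87.5 uM final, 0.5% DMSO, triplicate biological replicates.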
# [8] = target: Luciferin 4-monooxygenase (Photinus pyralis) (UniProt P08659); assay: CCTE_Simmons_QuantiLum_inhib_2: CCTE's Firefly Luciferase Inhibition Assay, Simmons Lab (AID 2283767);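 for AC50: potency for inhibitors that lower luciferase luminescence relative to DMSO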
# Luciferin 4-monooxygenase (Photinus pyralis), sequence (P08659 whole entry, looked up): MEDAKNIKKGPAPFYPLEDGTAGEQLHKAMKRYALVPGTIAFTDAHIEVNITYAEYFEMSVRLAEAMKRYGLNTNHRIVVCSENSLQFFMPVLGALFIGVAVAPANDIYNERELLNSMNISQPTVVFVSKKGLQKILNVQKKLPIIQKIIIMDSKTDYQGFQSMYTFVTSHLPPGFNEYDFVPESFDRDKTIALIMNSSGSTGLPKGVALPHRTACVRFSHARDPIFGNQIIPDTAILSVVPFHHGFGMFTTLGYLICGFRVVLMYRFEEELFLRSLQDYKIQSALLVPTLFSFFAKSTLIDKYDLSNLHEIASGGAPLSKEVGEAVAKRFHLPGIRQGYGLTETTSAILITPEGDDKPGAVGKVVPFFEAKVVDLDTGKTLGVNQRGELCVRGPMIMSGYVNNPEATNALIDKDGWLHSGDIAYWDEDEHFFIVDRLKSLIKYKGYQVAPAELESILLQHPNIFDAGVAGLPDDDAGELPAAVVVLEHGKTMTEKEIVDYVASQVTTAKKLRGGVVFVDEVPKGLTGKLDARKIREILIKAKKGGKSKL
# Procedure, shortened: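 Eight-point titrations of each chemical, 5 nM–87.5 uM final in 0.5% DMSO, were run in three biological replicates against recombinant luciferase for 30 min at 37C. Bioluminescence signal loss, read on reagent injection, gave the inhibition endpoint.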
# [9] = CCTE_Simmons_CellTiterGLO_HEK293T: Viability Assessment in CCTE's Assays for Thyroperoxidase (TPO) Inhibition, Simmons Lab (AID 2283665)
# Procedure, shortened: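 ATP depletion measured in HEK293T cells after 24 h dosing (8 concentrations, 5 nM–87.5 uM final; DMSO 0.5%) using CellTiter-Glo luminescence; curves fit for loss of signal against DMSO baseline.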
# [10] = ACEA_ER_AUC_viability: ACEA Biosciences xCELLigence Real-Time Cell Analysis on Estrogen Receptor Agonism for Viability (AID 2283782);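 note: hit means loss of impedance signal meaning reduced cell growth or viability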
# Procedure, shortened: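 Read-out: real-time electrical impedance (RT-CES) area under curve, loss of signal taken as reduced viability, normalized to DMSO baseline. T-47D cells, charcoal-stripped serum medium, compounds up to 100 uM final, continuous exposure, 80 h.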
# [11] = target: human Androgen Receptor (AR), AR (gene 367) (UniProt P10275); assay: ATG_hAR_XSP1: Attagene TRANS-FACTORIAL Multi-Species (XSP1) HepG2 Assay for human Androgen Receptor (AR) (AID 2283785)
# human Androgen Receptor (AR), AR (gene 367), sequence (P10275 whole entry, looked up): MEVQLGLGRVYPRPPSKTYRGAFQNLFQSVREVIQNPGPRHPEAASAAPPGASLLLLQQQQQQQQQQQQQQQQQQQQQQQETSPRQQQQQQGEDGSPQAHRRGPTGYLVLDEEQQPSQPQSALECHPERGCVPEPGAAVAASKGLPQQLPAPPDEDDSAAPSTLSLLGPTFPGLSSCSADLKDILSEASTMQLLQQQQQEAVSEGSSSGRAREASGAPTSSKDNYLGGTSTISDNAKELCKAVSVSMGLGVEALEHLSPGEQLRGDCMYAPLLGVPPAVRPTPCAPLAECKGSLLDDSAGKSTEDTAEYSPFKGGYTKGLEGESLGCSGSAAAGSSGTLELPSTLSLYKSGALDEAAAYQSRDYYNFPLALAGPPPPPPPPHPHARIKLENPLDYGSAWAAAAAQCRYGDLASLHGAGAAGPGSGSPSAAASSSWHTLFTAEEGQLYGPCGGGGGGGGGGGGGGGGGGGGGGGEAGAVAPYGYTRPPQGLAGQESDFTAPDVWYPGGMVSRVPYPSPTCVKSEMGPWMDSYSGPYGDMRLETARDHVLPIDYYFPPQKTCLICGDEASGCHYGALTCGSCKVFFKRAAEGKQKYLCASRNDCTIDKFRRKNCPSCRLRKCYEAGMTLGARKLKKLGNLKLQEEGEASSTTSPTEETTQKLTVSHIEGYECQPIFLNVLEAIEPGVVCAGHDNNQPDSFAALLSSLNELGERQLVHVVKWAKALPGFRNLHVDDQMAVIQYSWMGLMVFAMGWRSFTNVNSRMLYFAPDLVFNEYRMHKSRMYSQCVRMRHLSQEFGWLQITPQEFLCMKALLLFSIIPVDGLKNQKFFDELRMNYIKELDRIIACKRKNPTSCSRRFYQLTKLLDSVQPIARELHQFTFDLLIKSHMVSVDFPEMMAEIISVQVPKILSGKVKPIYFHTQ
compound,measurement,setting,value
N#CCCl,outcome,[1],inactive
same,outcome,[2],inactive
COC(=O)c1ccc(CBr)cc1,outcome,[3],inactive
same,outcome,[4],inactive
CCC(C)Br (centres undefined),outcome,[5],inactive
same,outcome,[1],inactive
same,outcome,[6],inactive
same,outcome,[2],inactive
same,outcome,[4],inactive
CCN(CC)CCN1C(=O)CN=C(c2ccccc2F)c2cc(Cl)ccc21,outcome,[1],inactive
same,outcome,[2],inactive
CC(Cc1ccc2c(c1)OCO2)NO (centres undefined),outcome,[3],inactive
same,outcome,[6],inactive
same,outcome,[4],inactive
CC(C)=CCN1CC[C@]2(C)c3cc(O)ccc3C[C@H]1[C@H]2C,outcome,[3],inactive
same,outcome,[6],inactive
same,outcome,[2],inactive
CCCCCCCCCCn1cc[n+](C)c1,AC50,[6],15.5 µM (active)
same,outcome,[6],inactive
same,AC50,[4],45.6 µM (active) and 21.5 µM (active) and 46 µM (active)
same,outcome,[4],inactive
CCOC(=O)c1cncn1C(C)c1ccccc1 (centres undefined),outcome,[5],inactive
COc1ccn(C)c(=O)c1C#N,outcome,[7],inactive
same,outcome,[8],inactive
Cc1ccc2cc3c(ccc4ccccc43)c3c2c1CC3,outcome,[7],inactive
same,outcome,[9],inactive
same,AC50,[8],0.263 µM (active)
CC(C)=CC1C(C(=O)OC(C#N)c2cccc(Oc3ccccc3)c2)C1(C)C (centres undefined),outcome,[10],inactive
CC1(C)C(C=C(Cl)Cl)C1C(=O)OCc1cccc(Oc2ccccc2)c1 (centres undefined),outcome,[11],inactive
